FLuc modulator: inhibits or activates purified firefly luciferase, miR-21 counter-screen; P08659; Potency, µM (top dose mostly 57.5 µM), hits mostly inhibitors; AID 588342; 6.9% of 360,000 active; purified FLuc, Km substrates, luminescence inhibition; also: nearly all actives have a fitted effect of over 55% in size
Target sequence (P08659 whole entry, looked up): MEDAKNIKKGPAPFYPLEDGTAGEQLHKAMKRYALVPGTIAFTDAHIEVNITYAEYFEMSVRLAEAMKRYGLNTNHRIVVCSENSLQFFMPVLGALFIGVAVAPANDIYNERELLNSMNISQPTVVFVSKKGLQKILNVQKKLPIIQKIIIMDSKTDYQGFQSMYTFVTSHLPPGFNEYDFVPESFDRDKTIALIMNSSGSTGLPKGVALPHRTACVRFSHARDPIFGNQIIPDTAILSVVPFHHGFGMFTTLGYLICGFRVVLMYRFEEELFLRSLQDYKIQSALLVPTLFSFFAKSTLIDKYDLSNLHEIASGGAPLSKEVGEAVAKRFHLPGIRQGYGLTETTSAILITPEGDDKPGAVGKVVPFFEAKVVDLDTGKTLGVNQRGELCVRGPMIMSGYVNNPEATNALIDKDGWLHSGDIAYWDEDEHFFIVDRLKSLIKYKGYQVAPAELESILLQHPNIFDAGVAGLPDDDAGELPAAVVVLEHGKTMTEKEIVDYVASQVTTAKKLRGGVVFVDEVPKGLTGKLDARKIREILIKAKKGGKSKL
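Biochemical qHTS of compounds, final roughly 60 µM downward over six points, against 10 nM purified firefly luciferase using Km concentrations of substrates (10 uM D-luciferin, 10 uM ATP) in Tris acetate pH 7.5 buffer; luminescence output.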
ELG1 repair inh: inhibitors of ELG1-dependent DNA repair in HEK293T cells; HEK293T ELG1-luciferase reporter, luminescence, 16 h; DNA damage induced by 5-fluorouridine; AID 504467; 2.3% of 330,000 active; Potency, µM (highest dose often 46.1 µM), usual class: inhibitors; also: nearly all actives have a fitted effect of over 55% in size
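5-Fluorouridine DNA damage + compound/DMSO, 2,000 cells/well, 16 h, 37 °C/5% CO2. ONE-Glo, 30 min RT, luminescence. Readout = decrease in reporter signal.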
ELG1 genotox: induces genotoxicity in HEK293T cells with luciferase-tagged ELG1 | 1.3% of 330,000 active | AID 504466 | Potency, µM (titrated, usually from 46 µM), actives largely listed as activators | HEK293T ELG1-luciferase reporter, luminescence, 16 h; also: nearly all actives have a fitted effect of over 60% in size
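DMSO vehicle served as control against compound-treated ELG1-luciferase HEK293T cells; exposure lasted 16 hr at 37 °C and 5% CO2, followed by ONE-Glo luminescence detection after 30 min.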
SMN2 splice enh: SMN2 splice variant enhancement | HEK293 SMN2-luciferase splicing reporter, luminescence, 30-36 h | Potency, µM (highest dose often 46.1 µM), hits mostly activators | 2.8% of 210,000 active | AID 1458; also: nearly all actives have a fitted effect of over 55% in size
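qHTS luciferase splicing reporter: luminescence rises when SMN2 exon 7 is included in transfected HEK293 cells. Compound exposure lasted 30-36 h at 37C, with 4.5 mM final sodium butyrate as control, followed by a ONE-Glo read.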
Rab9 prom act: activators of Rab9 promoter; AID 485297; 2.8% of 320,000 active; Huh7 Rab9 promoter-luciferase reporter, luminescence, 24 h; Potency, µM (top dose mostly 9.22 µM), usual class: activators; also: nearly all actives have a fitted effect of over 60% in size
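Measured in stably transfected Huh7 cells bearing a Rab9 promoter–luciferase construct: 24 h compound treatment at 37 °C, followed by luminescence detection.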
NPC1 promoter act: activates the NPC1 promoter | Huh7 NPC1 promoter luciferase reporter, 24 h | Potency, µM (doses to about 9.22 µM), hits mostly activators | 2.4% of 320,000 active | AID 485313; also: nearly all actives have a fitted effect of over 60% in size
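Stable NPC1-promoter luciferase Huh7 line; cpd (DMSO) 24 h, 37 °C, 5% CO2; Amplite luciferase reagent 10 min RT; luminescence readout. qHTS format.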
Of the large screens only hits and unclear results are named; the others gave an inactive call. Rows were chosen to be rich in hits. Some 9.2% of all compounds tested hit in one or more screens of this group. Calls follow the shape of the dose curve; as a rule, active = well fitted curve in the direction sought with a large enough effect; inconclusive = small, poorly fitted or top-dose-only effect, or another doubt; inactive = no such curve, though single readings can be large; an effect the other way counts as inactive or inconclusive.

Cc1ccc2cccnc2c1NC(=S)NC(=O)c1ccccc1	none
COc1ccc(NC2=C(c3ccc(OC)cc3)C(=O)c3ccccc32)cc1	none
CCOC(=O)C1=CNS(=O)(=O)NC1c1ccc(C(F)(F)F)cc1 (stereo not given)	none (no result: FLuc modulator, SMN2 splice enh, Rab9 prom act, NPC1 promoter act)
Cc1ccc(-n2cc(CNCCCN3CCCC3=O)c(-c3ccc(F)cc3)n2)cc1	FLuc modulator inconclusive (no result: SMN2 splice enh)
Cc1ccc(COc2ccccc2-c2cc(C(=O)N/N=C/c3cccnc3)[nH]n2)cc1	ELG1 repair inh 23µM (no result: SMN2 splice enh)
O=C1COc2cc(S(=O)(=O)CCC(=O)N3CCN(c4cccc(Cl)c4)CC3)c(Cl)cc2N1	none (no result: ELG1 repair inh, ELG1 genotox, SMN2 splice enh, Rab9 prom act, NPC1 promoter act)
COc1ccc(C(=O)[C@@H]2CC[C@](C)(C(=O)O)C2(C)C)cc1	none (no result: SMN2 splice enh)
Cc1ccc(CSc2nnc(C)c(=O)[nH]2)cc1	FLuc modulator 17µM, ELG1 repair inh inconclusive
Cc1csc(NC(=O)Nc2ccc(Cl)cc2)n1	FLuc modulator inconclusive, ELG1 repair inh inconclusive, ELG1 genotox inconclusive, Rab9 prom act inconclusive
COc1cc(/C=C(/C(=O)c2cccs2)c2nc3ccccc3[nH]2)ccc1O	FLuc modulator 6.7µM, ELG1 repair inh inconclusive
O=C(NCc1ccccn1)Nc1ccccc1	FLuc modulator 13.5µM, ELG1 repair inh inconclusive, ELG1 genotox inconclusive, Rab9 prom act 1.58µM, NPC1 promoter act inconclusive (no result: SMN2 splice enh)
COC(=O)C(NC(=O)CCc1c(C)nc2c(-c3ccccc3)c(C)nn2c1C)C(C)C (stereo not given)	none (no result: ELG1 repair inh, ELG1 genotox, Rab9 prom act, NPC1 promoter act)
O=[N+]([O-])c1ccc(Cl)c(S(=O)(=O)Nc2ccc(-c3ccc(N4CCOCC4)nn3)cc2)c1	FLuc modulator 15µM, ELG1 repair inh inconclusive (no result: SMN2 splice enh)
Cc1ccc(C(=O)CNc2ccccc2C)cc1	FLuc modulator 6.01µM, ELG1 repair inh inconclusive, ELG1 genotox inconclusive
Cc1ccc(S(=O)(=O)Nc2ccccc2CNC2CCCCC2)cc1	none
O=C(NNC1=NCCCCC1)Nc1cccc(Cl)c1	FLuc modulator 17µM, ELG1 repair inh inconclusive, SMN2 splice enh 22µM, Rab9 prom act 1.1µM, NPC1 promoter act inconclusive
Cc1ccc(C)c(-n2[nH]c3c4c(ccc3c2=O)C(=O)c2ccccc2C4=O)c1	FLuc modulator 15µM
Cc1ccc(NC(=O)COC(=O)CCc2nc3ccccc3c(=O)[nH]2)cc1Cl	none
O=C1CN(C(=O)c2ccc(Br)o2)C(c2ccccc2)c2cc(Cl)ccc2N1 (stereo not given)	ELG1 repair inh 21µM
O=C(CCC(=O)NC1CCCCC1)N/N=C/c1ccncc1	none
O=C(NCc1ccco1)c1cnn2c(C(F)(F)F)cc(-c3ccccc3)nc12	ELG1 repair inh inconclusive
Cc1cccc(C)c1NC(=O)c1c(O)c2ccccc2[nH]c1=O	none (no result: SMN2 splice enh)
O=C(COC(=O)CNS(=O)(=O)c1ccc(Cl)cc1)NC1CCCCC1	none (no result: SMN2 splice enh)
C=CCNc1ncnc2c1[nH]c1ccc(Cl)cc12	FLuc modulator 12µM, ELG1 genotox inconclusive
COc1ccc([C@]23Cc4cc(OC)c(OC)cc4C(O2)C2=C(CCCC2=O)O3)cc1	FLuc modulator inconclusive (no result: ELG1 repair inh, ELG1 genotox, SMN2 splice enh)
CCOC(=O)C/C(N)=N/N(C)c1ncc(C(F)(F)F)cc1Cl	none
Cc1cc2ccccn2c1C(=O)Nc1cccc(Cl)c1	FLuc modulator 13µM, ELG1 repair inh inconclusive
CC(C)(C)c1ccc(C(=O)CS(=O)(=O)c2ccccc2)cc1	FLuc modulator 2.13µM, ELG1 repair inh inconclusive, ELG1 genotox inconclusive, Rab9 prom act 0.891µM, NPC1 promoter act 1.41µM
O=C(Nc1ccc(N2CCN(C(=O)c3ccccc3F)CC2)cc1)c1cncc(Br)c1	ELG1 repair inh 3.7µM (no result: SMN2 splice enh)
COCCCNC(=O)c1c(N)n(-c2cccc(S(N)(=O)=O)c2)c2nc3ccccc3nc12	ELG1 repair inh 12µM
Cc1ccc([N+](=O)[O-])cc1S(=O)(=O)Nc1ccc(-c2ccc(N3CCOCC3)nn2)cc1	FLuc modulator inconclusive (no result: SMN2 splice enh)
O=C(/C=C/c1ccccc1[N+](=O)[O-])c1ccc(F)cc1	FLuc modulator 13µM, ELG1 repair inh inconclusive, ELG1 genotox inconclusive
COCCNC(=O)c1ccc2c3n(nc2c1)-c1ccccc1CO3	FLuc modulator 3.8µM, ELG1 repair inh inconclusive, ELG1 genotox inconclusive, Rab9 prom act 1µM, NPC1 promoter act 1.1µM (no result: SMN2 splice enh)
